Source: the supplement of paper PMC13380429

Test system: Vero E6 infected with SARS-CoV-2
Experiment: inhibition of SARS-CoV-2 cytopathic effect; higher = more antiviral protection, active = above 15
Conditions: 48 h

Measured: inhibition of SARS-CoV-2 cytopathic effect

Cc1cc(C(=O)Nc2nc3cccc(Cl)c3n2[C@@H]2CCCCN(C(=O)/C=C/CN(C)C)C2)ccn1
inactive: 1 nM 2.52% | 8.33 nM -0.94% | 100 nM 0.57% | 833.33 nM -8.44% | 10000 nM 10.4%

Nc1nc(OCc2cc(Br)cs2)c2[nH]cnc2n1 [lomeguatrib]
inactive: 1 nM -1% | 8.33 nM 0% | 100 nM 0.04% | 833.33 nM -0.89% | 10000 nM 0.11%

COc1cc(N2CCN(C)CC2)ccc1Nc1nccc(-c2cn(C)c3cnccc23)n1
active: 10000 nM 40.7%
inactive: 1 nM 0.14% | 8.33 nM -0.24% | 100 nM 2.63% | 833.33 nM -0.7%

O=C(Oc1ccccc1)c1ccccc1O [phenyl-salicylate]
inactive: 1 nM -7.58% | 8.33 nM -2.22% | 100 nM -0.85% | 833.33 nM 3.43% | 10000 nM 5.08%

Cc1ccc(C(=O)Cn2c3c(sc2=N)CCCC3)cc1 [pifithrin-alpha]
inactive: 1 nM -1.05% | 8.33 nM -0.83% | 100 nM -1.23% | 833.33 nM -1.09% | 10000 nM -2.47%

CC1/C=C/C=C/C=C/C=C/C=C/C=C/C=C/C(OC2O[C@H](C)[C@@H](O)[C@H](N)[C@@H]2O)CC(O)C(C(=O)O)C(O)CC(=O)CC(O)CC(O)CC(O)CC(=O)CCCC(=O)CC(=O)OC1C(C)CC(C)C(O)CC(=O)c1ccc(N)cc1 (stereo not given in full) [candicidin]
inactive: 1 nM -0.52% | 8.33 nM 4.78% | 100 nM 3.57% | 833.33 nM 4.79% | 10000 nM -2.56%

CCOC(=O)c1ncn2c1CN(C)C(=O)c1cc(N=[N+]=[N-])ccc1-2
inactive: 1 nM 3.15% | 8.33 nM 7.03% | 100 nM 2.59% | 833.33 nM -0.14% | 10000 nM -2.15%

CC(C)[C@@H]1C(=O)N(S(C)(=O)=O)[C@@H]2CCN(C(=O)/C=C/CN3CCCCC3)[C@H]21
inactive: 1 nM -0.03% | 8.33 nM -1.45% | 100 nM 1.05% | 833.33 nM -0.28% | 10000 nM 0.66%
